Among the data in ChEMBL document CHEMBL3988442, “University of Dundee, Small-Polar-MMV Screening Library” (2021) are Percent Effect values, retold here.

In this assay the target is AMP-activated protein kinase, AMPK (Homo sapiens) (UniProt P54646+O43741+P54619+Q9UGJ0+Q9Y478+Q13131+Q9UGI9). The assay can be described thus: AMP-dependent Kinase enzyme assay. An in vitro enzyme assay that detects ADP turnover that is directly proportional to AMPK activity. This uses naive AMPK that is activated during the assay with MK-8722. The note with it: 30 µM. On the set-up: scale not given: direction of the effect not stated beside the values. The assay is classed as functional.
As to `NC(=O)C1CCN(C(=O)NC(Cc2ccccc2)C(F)(F)F)CC1` (centres undefined), the Percent Effect came to 0.0823%.
For the compound `CNC(=O)c1ccnc(N2CCCC(COc3cccc(C)c3)C2)c1` (centres undefined), the Percent Effect worked out at 29.8%.
The value for `Cc1ccc(C)c(CN(CC(N)=O)C(C)C)c1` was -8.2%; that for `CC(C)(C(=O)N[C@@H]1CCC[C@@H](O)[C@@H]1O)c1cccc(F)c1` was 15.9%; that for `COc1ccc(C(=O)NC2CCN(c3ncccn3)CC2)cc1F` was -7.58%.
The value for `CCc1nc(N)nc(NCCC(=O)NC2CCCCC2)c1C` was 0.541%; that for `O=C(Cn1nc2ccccc2n1)N1CCCC(O)(CN2CCCC2)C1` (centres undefined) was -2.27%; that for `CCC(CNC(=O)CCn1cncn1)N1CCc2ccccc2C1` (centres undefined) was 1.86%.
`CCn1ncnc1C1CC(=O)NCc2nc(N)sc21` (centres undefined): the Percent Effect is -18.1%.
The value for `CN1CCCN(c2ccc(F)cc2CNC(=O)c2cccnc2)CC1` was 38.2%.
To `Cc1ccc(N2CCCN(C(=O)CCc3ccsc3)CC2)nn1` belongs -4.33%; to `CS(=O)(=O)C1(CNCc2cccc(-n3cccn3)c2)CCOCC1`, 3.19%; to `Cc1cccc(C)c1Nc1noc2c1CN(C(=O)c1ccnn1C)CC2`, 9.88%.
To `C[C@@H]1CN(C(=O)C2(Cn3cccn3)CC2)CC[C@@]1(O)C1CCOCC1` belongs 6.2%; to `O=C(c1nnn(-c2ccc(F)cc2)n1)N(CCO)Cc1ccccc1`, 3.9%; to `COCCC1CCCCN1C(=O)c1coc(COc2ccccc2F)n1` (centres undefined), 12.2%.
`Cc1ncn(CCNC(=O)Nc2ccc(F)c(Cl)c2)c(=O)c1C`: the Percent Effect is 2.03%.
As for `CCOc1ccc(CN2CCOCC2c2[nH]ncc2C)cc1CO` (centres undefined), the Percent Effect came to 22.7%.
In the case of `O=C(O)[C@@H]1CN(CCOCCO)C[C@H]1c1ccccc1`, the Percent Effect was determined as 1.29%.
